GLS inhibitor – qHTS for Inhibitors of Glutaminase (GLS) | Glutaminase kidney isoform, mitochondrial (Homo sapiens), O94925 | GLS enzymatic activity, qHTS titration | Potency, µM (titrated, usually from 45.5 µM), inactives show top-dose activity change, negative = inhibition, most hits filed as inhibitors | 410,000 compounds, 0.21% hits; further: on the % scale 0 is the no-effect control and ±100 the full control effect
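Assay buffer: 45 mM KH2PO4 pH 8.2, 0.02% Tween-20. hKGA acts on L-glutamine (1 mM solution added); product glutamate is reported by an oxidase/peroxidase Amplex Red coupling, with fluorescence taken at baseline and 30 min.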
Tb PFK inh-1 – qHTS Assay to Find Inhibitors of T. brucei phosphofructokinase; T. brucei PFK, ADP-Glo luminescence; Potency, µM (titrated, usually from 57.5 µM), inactives show top-dose activity, negative = inhibition, most hits filed as inhibitors; 330,000 compounds, 0.17% hits; AID 485367, 2010;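 further: 0% = uninhibited 1x PFK enzyme wells and -100% = no-enzyme wells; nearly all actives have a fitted effect of over 60% in size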
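Compounds were pin-transferred as a titration series up to 57 uM into substrate buffer (0.5 mM F6P, 0.1 mM ATP, pH 8.0), then 1.25 nM PFK was added and reactions ran 45 min before ADP-Glo detection.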
PGK inhibitor – qHTS Assay to Find Inhibitors of Phosphoglycerate Kinase. Potency, µM (top dose mostly 57.5 µM), without a hit: at the top dose activity change, negative = inhibition, hits mostly inhibitors. Phosphoglycerate kinase, glycosomal (Trypanosoma brucei brucei), P07378. PGK/GAPDH coupled, Kinase-Glo luminescence, 60 min. 380,000 compounds, 0.043% hits; further: on the % scale 0 is the no-effect control and ±100 the full control effect; nearly all actives have a fitted effect of over 60% in size
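Recombinant glycosomal PGK reaction used 1,3-bisphosphoglycerate generated in-well by GAPDH (100nM final) in 100mM TEA pH 7.6, 5mM MgCl2, 0.01% Tween-20. After 60 minutes at room temperature, ATP was read by Kinase-Glo Plus luminescence end-point.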
KAT2A inh – qHTS Assay for Inhibitors of GCN5L2. AID 504327, 2011. 390,000 compounds, 0.21% hits. Potency, µM (doses to about 58.9 µM), for the others: top-dose activity change, negative = inhibition, most hits filed as inhibitors. GCN5L2 HAT assay, ThioGlo1 CoA-SH fluorescence; further: on the % scale 0 is the no-effect control and ±100 the full control effect
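GCN5L2 (20 nM) in 50mM HEPES pH 7.5, 0.1mM EDTA, 0.01% Tween-20 preincubated 15 min with compounds at room temperature. Reaction started with H3(1-25) 75uM, acetyl-CoA 70uM, ThioGlo1 50uM; CoA-thiol fluorescence (Ex340/Em540) read at 0 and 20 min.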
USP2a inh – qHTS Assay for Inhibitors of Ubiquitin-specific Protease USP2a Using CHOP2 as the Reporter; AID 463254, 2010; 330,000 compounds, 0.01% hits; Potency, µM (titrated, usually from 38.3 µM), for inactives: at the highest dose activity change, negative = inhibition, actives largely listed as inhibitors; USP2 core, Ub-CHOP2 coupled fluorogenic reporter, 485/531;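 further: plate controls were DMSO wells for no effect and full inhibition by NEM control for full effect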
Target sequence (O75604 whole entry, looked up): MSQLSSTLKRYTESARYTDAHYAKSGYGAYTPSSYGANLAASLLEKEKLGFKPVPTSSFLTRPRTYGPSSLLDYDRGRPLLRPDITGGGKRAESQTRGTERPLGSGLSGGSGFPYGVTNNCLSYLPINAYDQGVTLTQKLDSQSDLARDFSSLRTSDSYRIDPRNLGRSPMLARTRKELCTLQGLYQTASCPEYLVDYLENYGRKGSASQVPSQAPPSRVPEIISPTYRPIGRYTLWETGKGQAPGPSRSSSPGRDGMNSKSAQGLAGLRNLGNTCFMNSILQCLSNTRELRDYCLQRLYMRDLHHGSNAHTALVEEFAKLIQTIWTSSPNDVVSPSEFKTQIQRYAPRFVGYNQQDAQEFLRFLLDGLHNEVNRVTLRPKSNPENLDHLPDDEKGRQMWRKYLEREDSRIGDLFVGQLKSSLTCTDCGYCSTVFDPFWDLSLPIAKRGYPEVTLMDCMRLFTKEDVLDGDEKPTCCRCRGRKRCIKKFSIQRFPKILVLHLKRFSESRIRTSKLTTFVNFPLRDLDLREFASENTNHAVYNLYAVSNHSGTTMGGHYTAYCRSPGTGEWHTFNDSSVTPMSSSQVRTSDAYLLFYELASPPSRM
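USP2 core (10nM final) preincubated 30min RT with compound in 20mM Tris-HCl pH 8.0, 2mM CaCl2, 2mM beta-mercaptoethanol, 0.05% CHAPS; 25nM Ub-CHOP2 plus 25nM reporter substrate added, fluorescence (Ex485/Em531) read after 60min.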
Tb PFK KinaseGlo – Tb PFK orthogonal confirmatory assay using ATP depletion (Kinase-Glo Plus) as an alternative measure of Tb PFK activity: Hit Validation; 1,100 compounds, 47% hits; Tb PFK enzyme, ATP depletion, Kinase-Glo Plus luminescence; Potency, µM (doses to about 57.5 µM), without a hit: top-dose inhibition; AID 504636, 2011; shares compounds with Tb PFK inh-1; calls by dose curve; further: nearly all actives have a fitted effect of over 60% in size
Tb PFK inh-2 – Inhibitors of T. brucei phosphofructokinase: Hit Validation | Potency, µM (highest dose often 57.5 µM), inactives show at the top dose activity change, negative = inhibition, usual class: inhibitors | 1,100 compounds, 41% hits | purified T. brucei PFK, ADP-Glo luminescence, 45 min | AID 504637, 2011 | shares compounds with Tb PFK inh-1;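 further: plate controls were full PFK enzyme control for no effect and no enzyme control for full effect; nearly all actives have a fitted effect of over 60% in size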
The depositor's hits bear a star; i = inactive; ? = inconclusive; . = not tested or not shown; [ ] = remark or other dose. Rows were chosen to be rich in hits. Some 0.52% of all compounds tested hit in one or more screens of this group. Unless noted, the call rests on the fitted dose curve; in most records, active means well fitted curve in the direction sought with a large enough effect; inconclusive means small, poorly fitted or top-dose-only effect, or another doubt; inactive means no such curve, though single readings can be large; an effect the other way counts as inactive or inconclusive. Potency means the concentration at half of the fitted maximal effect.

SMILES | GLS inhibitor | Tb PFK inh-1 | PGK inhibitor | KAT2A inh | USP2a inh | Tb PFK KinaseGlo | Tb PFK inh-2
O=C(N/N=C\C=C\c1ccc2c(c1)OCO2)C1COc2ccccc2O1 (configuration not stated) | 0% | 27µM* | . | -12% | -1% | 17µM* | 21µM*
Cc1ccccc1N1C(=O)NC(=O)/C(=C\c2ccc3c(c2)CCCN3Cc2ccccc2)C1=O | ? | -20% | -9% | ? | 0% | . | .
CC(C)C(C(=O)O)N1C(=O)/C(=C/C=C/c2ccco2)SC1=S (configuration not stated) | ? | ? | 8.9µM* | ? | ? | 8.5µM* | 21µM*
COc1ccc(CC(=O)N2CCN(C)CC2)cc1OC | -5% | -2% | . | -5% | 1% | . | .
CC(=O)Oc1ccc2c3c1OC1[C@@H](OC(C)=O)C=C[C@H]4[C@H](C2)N(C)CC[C@]314 (some centres not stated) | -1% | . | . | -2% | . | . | .
O=[N+]([O-])c1ccc(C2C3C(c4ccccc4)=NC4(CCCC4)N32)cc1 (configuration not stated) | -2% | 0% | -3% | -9% | 1% | . | .
C[C@@]12C=CC(=O)C=C1CCC1C2CC[C@]2(C)C(=O)CCC12 (some centres not stated) | . | . | . | 0% | . | . | .
S=C=S | 2% | . | . | -19% | . | . | .
COc1ccccc1N1CCN(Cc2cccc(OC)c2O)CC1 | 0% | -1% | -7% | -2% | 1% | . | .
COc1cc(CC(=O)Nc2nc(-c3ccccc3)c(C(C)=O)s2)cc(OC)c1OC | -2% | ? | i | -5% | 3% | ? | ?
CC(=O)CC(c1ccccc1)c1c(O)c2ccc(O)cc2oc1=O (configuration not stated) | . | . | . | -26% | . | . | .
O=S(=O)(Nc1cc(S(=O)(=O)N2CCOCC2)ccc1O)c1ccc2c(c1)OCCCO2 | 13% | ? | -4% | ? | 1% | 12µM* | 15µM*
Cc1c(NC(=O)c2ccc(Cl)c([N+](=O)[O-])c2)cccc1-n1cnnn1 | 0% | ? | -1% | -3% | 0% | ? | ?
O=C1CCCC2C3CC(CN12)C1CCCCN1C3 (configuration not stated) | . | . | . | -14% | . | . | .
CCSc1nnc(NC(=O)COc2ccc3ccccc3c2)s1 | -9% | ? | 10% | ? | 0% | -33% | ?
O=[N+]([O-])c1ccccc1 | 6% | . | . | -17% | . | . | .
CN1CCN(c2csc3ccc(F)cc3c2=O)CC1 | 1% | . | -3% | -12% | . | . | .
Cc1ccc(/C=C2/NC(=O)N(Cc3ccccc3F)C2=O)o1 | -3% | ? | i | 38% | 0% | ? | -27%
CC(C)c1ccc(N2C(=O)NC(=O)/C(=C\C=C\c3ccco3)C2=O)cc1 | -14% | -17% | -7% | ? | 8% | . | .
O=C1CCCC2[C@@H]3CCCN4CCC[C@@H](CN12)C34 (some centres not stated) | . | . | . | 14%[0.501 µM] | . | . | .
CC(C)(O)[C@@H]1C2OC(=O)[C@@H]1[C@]1(O)C[C@H]3O[C@]34C(=O)O[C@H]2[C@]14C (tested in a mixture with another compound) | . | . | . | -17% | . | . | .
CCOc1ccc(C(C)=O)cc1Cn1ccsc1=N | 21% | 0% | 8% | -16% | 5% | . | .
CCSc1cc(C2C(C#N)=C(N)Oc3n[nH]c(C)c32)c(C)o1 (configuration not stated) | 30% | 9% | -5% | -1% | 2% | . | .
COc1ccc(-c2cc(=NCCC(=O)O)c3cc(C)ccc3o2)cc1 | -23% | ? | -6% | ? | -6% | -30% | ?
CCC1(CC)CCNC1=O | . | . | . | 1% | . | . | .
SMILES | GLS inhibitor | Tb PFK inh-1 | PGK inhibitor | KAT2A inh | USP2a inh | Tb PFK KinaseGlo | Tb PFK inh-2
Cc1nn(Cc2ccc(Cl)c(Cl)c2)c(C)c1NC(=O)c1cc(CC(C)C)on1 | -5% | 30µM* | -3% | -7% | 1% | 11µM* | 12µM*
N#Cc1cc2c(nc1SCC(=O)Nc1ccc(Cl)c(C(F)(F)F)c1)C1CCN2CC1 | -9% | . | -9% | -8% | . | . | .
O=c1/c(=C\c2cc([N+](=O)[O-])cc([N+](=O)[O-])c2O)sc2nc3ccccc3n12 | ? | ? | ? | ? | 0% | ? | -7%
Cc1oc(=O)c(NC(=O)c2ccc(Cl)cc2)cc1C(=O)c1ccccc1 | 9% | 17µM* | 4% | -12% | -3% | 5% | -8%
Cc1cccc(Cc2cnc[nH]2)c1C | -3% | . | . | . | . | . | .
O=C(CSc1nnc(CNc2ccc(F)cc2)o1)N1CCCc2ccccc21 | 19% | 27µM* | 4% | -4% | 3% | 12µM* | 27µM*
CCCCCn1c(=O)c(C(=O)Nc2nc3ccccc3[nH]2)c(O)c2ccccc21 | 0% | 1% | i | 0% | 3% | . | .
O=C1c2c([N+](=O)[O-])cc([N+](=O)[O-])cc2S(=O)N1Cc1ccccc1 (configuration not stated) | -3% | 27µM* | -1% | 28µM* | -7% | 6% | -5%
CN1CCCCC1Cn1cc(C(=O)c2cc([N+](=O)[O-])ccc2I)c2ccccc21 (configuration not stated) | . | . | . | 9% | . | . | .
O=c1c2cc(F)ccc2sn1-c1ccc(F)cc1 | 10µM* | 7.6µM* | 2% | 1.8µM* | 0% | ? | ?
